ALDH1A1 inh = qHTS Assay for Inhibitors of Aldehyde Dehydrogenase 1 (ALDH1A1). Aldehyde dehydrogenase 1A1 (Homo sapiens), P00352. 220,000 tested, 7.3% active. Purified ALDH1A1, NADH fluorescence, propionaldehyde substrate. Potency, µM (series often up to 75.3 µM), for inactives: top-dose activity, negative = inhibition, most hits filed as inhibitors;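 further: potency means the concentration at half of the fitted maximal effect; plate controls were no enzyme wells and a reference inhibitor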
Target sequence (P00352 whole entry, looked up): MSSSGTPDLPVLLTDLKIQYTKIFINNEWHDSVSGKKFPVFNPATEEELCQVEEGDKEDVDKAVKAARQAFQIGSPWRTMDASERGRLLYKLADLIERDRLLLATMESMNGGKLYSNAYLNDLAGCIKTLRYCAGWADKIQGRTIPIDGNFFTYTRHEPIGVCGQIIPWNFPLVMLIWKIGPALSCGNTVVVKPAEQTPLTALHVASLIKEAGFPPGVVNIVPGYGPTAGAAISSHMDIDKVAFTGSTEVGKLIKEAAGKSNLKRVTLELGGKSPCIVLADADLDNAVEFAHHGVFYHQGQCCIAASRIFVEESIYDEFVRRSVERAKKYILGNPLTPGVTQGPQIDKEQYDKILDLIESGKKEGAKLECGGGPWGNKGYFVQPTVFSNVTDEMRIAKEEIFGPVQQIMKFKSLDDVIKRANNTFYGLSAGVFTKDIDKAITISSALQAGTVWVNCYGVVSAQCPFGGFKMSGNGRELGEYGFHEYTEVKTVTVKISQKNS
PNC assembly inh = High Content Assay for Compounds that inhibit the Assembly of the Perinucleolar Compartment | PC3M PTB-GFP, PNC prevalence imaging, 16 h; hits give low values | activity change (PNC), negative = inhibition, % at 10 µM | 140,000 tested, 3.1% active | AID 2417, 2010;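 active means readout at or below -70, meaning at least 70% loss of cells showing the perinucleolar compartment, a nuclear body marking cancer cells; inconclusive means readout between -30 and a set limit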;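 further: plate controls were DMSO wells for no effect and camptothecin positive control wells for full effect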
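Read-out is percentage of cells bearing a perinucleolar compartment, from automated 20x imaging of fixed, Hoechst-stained PC3M PTB-GFP cells. Cells were seeded 4 h, then exposed 16 h to compound (23 nl of library stock) in duplicate plates.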
KDM4E inh = qHTS Assay for Inhibitors of Human Jumonji Domain Containing 2E (JMJD2E). AID 2147, 2009. JMJD2E catalytic domain, FDH-coupled NADH fluorescence (FDH is formaldehyde dehydrogenase). 230,000 tested, 1.6% active. Potency, µM (titrated, usually from 57.1 µM), without a hit: at the top dose activity change, negative = inhibition, most hits filed as inhibitors;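 further: potency means the concentration at half of the fitted maximal effect; 0% = wells with enzyme and -100% = buffer wells without enzyme; nearly all actives have a fitted effect of over 50% in size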
HPGD inh = qHTS Assay for Inhibitors of HPGD (15-Hydroxyprostaglandin Dehydrogenase). 150,000 tested, 4.3% active. 15-hydroxyprostaglandin dehydrogenase [NAD(+)] (Homo sapiens), P15428. purified HPGD, NADH fluorescence kinetic, PGE2 substrate. Potency, µM, inactives show at the top dose activity change, negative = inhibition, usual class: inhibitors. AID 894, 2007; further: potency means the concentration at half of the fitted maximal effect
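NADH formation kinetics: reaction with 30 uM PGE2 and 1 mM NAD+ (final), 20 nM enzyme, Tris-HCl pH 8 with Tween 20, after 15 min compound preincubation at room temperature. Fluorescence change, last versus first of five reads.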
Starred values were filed as active, the others as inactive; ? = inconclusive; . = no result shown; [ ] = dose if it differs, or a comment. Most compounds without a hit are left out; they make up all but 11% or so of the library. Unless noted, the call rests on the fitted dose curve; in most records, active means well fitted inhibition curve with a large enough effect (not every such curve was filed as active); inconclusive means small, poorly fitted or top-dose-only effect, or another doubt; inactive means no such curve, though single readings can be large or run the other way. Unless noted, on the % scale 0 is the no-effect control and ±100 the full control effect.

SMILES	ALDH1A1 inh	PNC assembly inh	KDM4E inh	HPGD inh
CCCCC[C@@H](/C=C/C=C\CCCCCCCCCC(=O)O)OO	0%	.	6%	-5%
Cc1cccc(N2C(=O)NC(=O)C3(Cc4cc(C)ccc4N(C)C3)C2=O)c1 (stereo not drawn)	8.9µM*	33	-1%	.
Clc1cc(Cl)c(Cl)c(Cl)c1	?	.	.	-22%
CCN1C(=O)/C(=C\c2ccc([N+](=O)[O-])s2)C(=O)NC1=S	27%	.	2.5µM*	.
CCC#N	?	.	.	-17%
O=C(c1cc([N+](=O)[O-])ccc1N1CCNCC1)N1CCOCC1	?	5	6%	-24%
Cc1nc2c(=O)n(C)c(=O)nc-2n(C)n1	-5%	-93*	2%	-18%
CN1/C(=C\C=C\C2=[N+](C)c3ccc4ccccc4c3C2(C)C)C(C)(C)c2ccccc21	20µM*	1	-1%	-2%
CC(Cl)(Cl)Cl	-2%	.	.	-10%
COc1cc(/C=C2\C(=O)NC(=O)N(c3ccccc3)C2=O)cc(OC)c1O	?	18	-29%	32µM*
O=C(C1CC(=O)N(C2CCCCCCC2)C1)N1CCC2(CC1)OCCO2 (stereo not drawn)	25µM*	?	-1%	-6%
CC/C=C\C/C=C\C/C=C\C/C=C\C/C=C\CCCC(=O)NC(C)C(=O)O (stereo not drawn)	-16%	.	11%	-6%
CN1CCN(c2ccc(/C=C3\C(=O)NC(=S)N(c4cccc(Br)c4)C3=O)o2)CC1	?	?	-6%	-10%
CCOC(=O)c1c(/N=C/c2c(O)n(-c3ccccc3F)c(=S)[nH]c2=O)sc2c1CCCC2	1.3µM*	?	?	22µM*
CCCCOCCOP(=O)(OCCOCCCC)OCCOCCCC	4%	.	.	-4%
Cc1cccc(-n2c(O)c(/C=N/Nc3nc4c(c(=O)n(C)c(=O)n4C)n3C)c(=O)[nH]c2=S)c1	10µM*	-28	?	-28%
O=C1NC(=O)N(Cc2ccco2)C(=O)/C1=C/C=C/c1ccco1	.	.	25µM*	.
COc1cccc(C(=O)N2CCC3(CC2)OCCO3)c1	.	.	4%	.
O=C1NC(=O)N(Cc2ccccc2)C(=O)/C1=C\C=C\c1ccco1	3.2µM*	.	-30%	.
CCOC(=O)c1ccc(N=Cc2c(O)n(-c3ccc(OC)cc3)c(=S)[nH]c2=O)cc1	?	.	0%	.
C=CCBr	-17%	.	.	-4%
CN1CCN(c2cc(N3CCCCCC3)c(F)cc2[N+](=O)[O-])CC1	?	18	-4%	-14%
Cc1ccc(N2C(=O)NC(=O)/C(=C\C=C\c3ccco3)C2=O)cc1	.	.	-19%	.
c1cc(CN2CCCC3(CCNCC3)C2)ccn1	?	.	.	-11%
CC[C@H]1C2CC3[C@@H]4N(C)c5ccccc5[C@]45C[C@@H](C2[C@H]5O)N3[C@@H]1O (stereo partly drawn)	7%	.	4%	8%
O=C(O)c1cccc([As]=[As]c2cccc(C(=O)O)c2)c1 (stereo not drawn)	-7%[13.5 µM]	.	.	-3%
C[C@@]12CCC(Cl)C[C@H]1CCC1C2CC[C@]2(C)C(=O)CCC12 (stereo partly drawn)	3%	.	8%	-9%
COC(=O)/C=C/C(=O)N[C@@H]1CC[C@@]2(O)[C@H]3Cc4ccc(O)c5c4[C@@]2(CCN3CC2CC2)[C@H]1O5	-8%	.	.	.
CN1CCN(c2ccc([N+](=O)[O-])c3no[n+]([O-])c23)CC1	.	.	14µM*	.
O=C(O)CC1OCC=C2CN3CCC45C6=CC(=O)C(=O)C([N+](=O)[O-])=C6NC4C1C2CC35 (stereo not drawn)	8%	.	0.063µM*	.

Source: PubChem (National Center for Advancing Translational Sciences (NCATS))
